Where “and” joins values, the source holds several entries; their conditions need not be identical. Equal entries are not always repeated. Records with an inconclusive call do not appear. Calls of active or inactive are those of the source. Unless noted, no stated cut-off is given here; in the data, active means parasite load remaining mostly below about 12% (no sharp cut-off); inactive means mostly above about 10%.
What was measured:
[1] = target: ATP-dependent translocase ABCB1 (Homo sapiens) (UniProt P08183); assay: P-glycoprotein substrate transport blockade – cell-based (AID 377; in the data active means fluorescence slope change above about 50%); conditions: MDR1-expressing cells, fluorescent substrate accumulation slope; stronger effect = higher value; concentration not given here
[2] = compounds altering circadian rhythm period length – cell-based, LOPAC library, luminescence reporter (AID 2774; call rule not given here;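 further: values are relative to mean of DMSO wells on each plate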); conditions: circadian reporter cells, at 7 µM, actives lie on both sides
[3] = test system: Neuropilin-2 / VEGF-C interaction (human); assay: small molecules blocking Neuropilin-2/VEGF-C interaction – biochemical, microplate binding format, z-score (AID 743281; call rule not given here); conditions: microplate NRP2/VEGF-C binding assay; stronger effect = lower value
[4] = viability loss in pontine glioma line – cell-based, SU-DIPG-XIII, MIPE5.0, CellTiter-Glo, qHTS, dose response (AID 1347064; cut-off not given, nearly all actives have AC50 up to about 23 µM;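 on AC50: cells exposed to compound for 48 hours before the viability read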); conditions: CellTiter-Glo ATP luminescence
[5] = compounds altering HSF1 focus formation in cells – imaging, Selleck Cancer Library (AID 1347162; in the data active means plate-normalised HSF1 focus index below about 0.46); conditions: human cells, HSF1 nuclear foci imaging, at 10 µM; SSMD: measured here: HSF1 foci SSMD mean; cell count: measured here: cell number; plate-normalised HSF1 focus index: stronger effect = lower value
[6] = growth inhibition, single agents and combos, CRL2098, cell-based, BGB or cisplatin IC20 combos, synergistic combos for chromothripsis tumors (AID 1671454; in the data active means inhibition above about 80%;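 further: cells exposed for 96 h before readout; 0% = vehicle DMSO and 100% = killing by high DMSO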); conditions: CRL2098 osteosarcoma cells, drug combinations, stronger effect = higher value
[7] = growth inhibition, single agents and combos, HD-MB03, cell-based, BGB or cisplatin IC20 combos, synergistic combos for chromothripsis tumors (AID 1671455; in the data active means inhibition above about 83%;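 further: 0% = vehicle DMSO and 100% = high DMSO as cytotoxic control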); conditions: HD-MB03 medulloblastoma cells, stronger effect = higher value
[8] = growth inhibition, single agents and combos, UWB1.289, cell-based, BGB or cisplatin combos, synergistic combos for chromothripsis tumors (AID 1671456; in the data active means inhibition above about 80%;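 further: cells exposed to compound for four days; 0% = vehicle DMSO and 100% = killing by high DMSO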); conditions: UWB1.289 ovarian carcinoma cells, stronger effect = higher value
[9] = growth inhibition, single agents and combos, LFS_MB_2R, cell-based, cisplatin combos, synergistic combos for chromothripsis tumors (AID 1671457; in the data active means inhibition above about 80%;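 further: cells exposed to compound for four days before readout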); conditions: LFS_MB_2R medulloblastoma cells, stronger effect = higher value
[10] = UWB1.289_BRCA1 ovarian cancer growth, cell-based, BGB or cisplatin combinations (AID 1671459; in the data active means inhibition above about 80%); conditions: UWB1.289 BRCA1 ovarian carcinoma, drug combinations, stronger effect = higher value
[11] = drug combination toxicity in non-malignant astrocytes – cell-based, BGB or cisplatin IC20 combos, cytotoxicity control for chromothriptic childhood tumor combination screen (AID 1671460; in the data active means inhibition above about 80%;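 further: cells exposed to compounds for 96 hours before viability readout; 0% = vehicle and 100% = killing control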); conditions: Human astrocytes, viability inhibition, drug combinations, at 0.5 µM, stronger effect = higher value
[12] = P. berghei load reduction in hepatocytes – cell-based, HepG2, luciferase luminescence, HepG2 viability, primary screen (AID 624349);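 further: 100% = mean of DMSO negative control wells on the same plate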; conditions: P. berghei liver stage in HepG2, luciferase luminescence, concentration not given here; parasite load remaining: stronger effect = lower value; viability: measured here: HepG2 viability without parasites
[13] = antimalarial activity against Dd2 strain (AID 2302;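 active means growth inhibition above 50% at the single 2 µM test dose, taken to imply half-maximal potency below 2 µM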;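 further: 0% = DMSO untreated growth and 100% = chloroquine plus artemisinin killed control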); conditions: P. falciparum Dd2 in RBCs, LDH growth readout, 72 h; at 2 µM; stronger effect = higher value
[14] = target: L-lactate dehydrogenase (Plasmodium falciparum (isolate CDC / Honduras)) (UniProt Q27743); assay: PfLDH activity inhibition – cell lysate, 3D7 strain, counter-screen for P. falciparum growth inhibition project (AID 2304; call rule not given here;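 further: 0% = vehicle and 100% = reference inhibitor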); conditions: P. falciparum 3D7 crude extract, LDH APAD/NBT absorbance; at 2 µM; stronger effect = higher value
[15] = inhibition of 3D7 malaria parasite growth – strain 3D7 (AID 2306; call rule not given here;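 further: 0% = DMSO wells and 100% = chloroquine plus artemisinin control wells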); conditions: P. falciparum 3D7 erythrocytic growth, LDH absorbance, 72 h; at 2 µM; stronger effect = higher value
[16] = measured here: combination with BGB at IC20, at 0.5 µM
[17] = measured here: combination with cisplatin at IC20, at 0.5 µM
[18] = measured here: combo with BGB at IC20, at 0.5 µM
[19] = measured here: combo with cisplatin at IC20, at 0.5 µM
[20] = measured here: inhibition with BGB combination, at 0.05 µM
[21] = measured here: inhibition with cisplatin combination, at 0.05 µM
[22] = measured here: combination with cisplatin, at 0.5 µM
[23] = measured here: combination with cisplatin, at 5 µM
[24] = BGB combination, concentration series, at 5 µM
[25] = cisplatin combination, concentration series, at 5 µM
[26] = measured here: combo with BGB IC20
[27] = measured here: combo with cisplatin IC20

ATP-dependent translocase ABCB1 (Homo sapiens), sequence (P08183 whole entry, looked up): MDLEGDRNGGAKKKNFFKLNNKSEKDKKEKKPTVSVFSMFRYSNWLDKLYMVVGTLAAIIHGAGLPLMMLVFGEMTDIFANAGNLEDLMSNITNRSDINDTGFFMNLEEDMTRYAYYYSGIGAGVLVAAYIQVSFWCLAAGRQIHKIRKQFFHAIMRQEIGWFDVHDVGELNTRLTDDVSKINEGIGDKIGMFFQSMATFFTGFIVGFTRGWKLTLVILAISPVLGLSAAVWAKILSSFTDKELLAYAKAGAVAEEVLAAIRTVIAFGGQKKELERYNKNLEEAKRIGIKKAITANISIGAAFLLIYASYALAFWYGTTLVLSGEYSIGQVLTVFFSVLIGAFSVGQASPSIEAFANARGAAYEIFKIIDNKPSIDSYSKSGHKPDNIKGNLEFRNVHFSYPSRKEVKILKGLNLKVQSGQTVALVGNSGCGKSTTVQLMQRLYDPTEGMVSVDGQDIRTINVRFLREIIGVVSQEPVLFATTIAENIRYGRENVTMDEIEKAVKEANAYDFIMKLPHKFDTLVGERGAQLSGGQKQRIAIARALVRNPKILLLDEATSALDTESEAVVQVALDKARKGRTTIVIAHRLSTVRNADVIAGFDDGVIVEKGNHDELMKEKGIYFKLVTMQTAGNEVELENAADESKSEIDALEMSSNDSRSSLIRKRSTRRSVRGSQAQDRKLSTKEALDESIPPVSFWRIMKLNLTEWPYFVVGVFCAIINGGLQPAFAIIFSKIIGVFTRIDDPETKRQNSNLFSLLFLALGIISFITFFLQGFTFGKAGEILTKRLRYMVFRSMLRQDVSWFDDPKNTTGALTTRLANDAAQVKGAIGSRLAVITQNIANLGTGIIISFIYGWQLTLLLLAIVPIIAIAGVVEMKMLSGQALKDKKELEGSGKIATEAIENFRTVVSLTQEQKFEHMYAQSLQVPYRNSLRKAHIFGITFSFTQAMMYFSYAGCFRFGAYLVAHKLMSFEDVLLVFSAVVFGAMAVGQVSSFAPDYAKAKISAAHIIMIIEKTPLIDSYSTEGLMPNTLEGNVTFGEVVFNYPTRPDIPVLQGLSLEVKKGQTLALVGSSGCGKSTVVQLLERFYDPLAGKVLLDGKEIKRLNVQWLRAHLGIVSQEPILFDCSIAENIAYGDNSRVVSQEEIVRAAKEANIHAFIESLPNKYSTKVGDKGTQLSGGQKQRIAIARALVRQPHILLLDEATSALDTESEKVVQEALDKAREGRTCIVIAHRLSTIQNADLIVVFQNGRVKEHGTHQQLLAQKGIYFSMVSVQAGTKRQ
L-lactate dehydrogenase (Plasmodium falciparum (isolate CDC / Honduras)), sequence (Q27743 whole entry, looked up): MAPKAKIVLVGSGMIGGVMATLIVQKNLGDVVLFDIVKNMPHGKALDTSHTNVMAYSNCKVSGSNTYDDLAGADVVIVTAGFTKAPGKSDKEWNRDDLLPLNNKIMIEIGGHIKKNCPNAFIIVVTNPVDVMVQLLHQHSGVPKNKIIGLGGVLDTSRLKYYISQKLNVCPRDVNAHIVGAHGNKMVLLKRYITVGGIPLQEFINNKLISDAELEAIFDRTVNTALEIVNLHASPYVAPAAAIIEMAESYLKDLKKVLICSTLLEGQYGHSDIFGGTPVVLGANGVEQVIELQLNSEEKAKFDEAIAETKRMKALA

Compound: NNCCc1ccccc1
- fluorescence slope change [1]: 67.1% (active)
- period change [2]: 0.145 h (inactive)
- z-score [3]: -0.0568 (inactive)
- outcome [4]: inactive

Compound: O=C1c2c(O)ccc(O)c2C(=O)c2c(NCCNCCO)ccc(NCCNCCO)c21
- period change [2]: -1.74 h (active)
- AC50 [4]: 10.5 µM (active)
- SSMD [5]: -1.6
- cell count [5]: 7320
- plate-normalised HSF1 focus index [5]: 0.898 (inactive)
- inhibition ([6]; at 0.5 µM): 7.34% (inactive)
- inhibition [6, 16]: 20.4%
- inhibition [6, 17]: -13.9%
- inhibition ([7]; at 0.5 µM): 88% (active)
- inhibition [7, 18]: 86.5%
- inhibition [7, 19]: 84.8%
- inhibition ([8]; at 0.5 µM): 64.9% (inactive)
- inhibition [8, 20]: -29.8%
- inhibition [8, 21]: -25.8%
- inhibition ([9]; at 0.5 µM): -5.4% (inactive)
- inhibition [9, 22]: 20.8%
- inhibition [9, 23]: 92.5%
- inhibition [10, 24]: 105%
- inhibition ([10]; at 0.5 µM): 63.4% (inactive)
- inhibition [10, 25]: 104%
- inhibition [11]: 68.8% (inactive)
- inhibition [11, 26]: 69.1%
- inhibition [11, 27]: 56.7%

Compound: CC(=O)CC(c1ccccc1)c1c(O)c2ccccc2oc1=O (stereo not drawn)
- parasite load remaining [12]: 43.1% (inactive) and 79.3% (inactive) and 42.7% (inactive)
- viability [12]: 95.3% and 65.5% and 98.1%

Compound: NS(=O)(=O)c1cc2c(cc1Cl)NCNS2(=O)=O
- period change [2]: 0.06 h (inactive)
- outcome [4]: inactive

Compound: NC(=O)c1cnccn1
- fluorescence slope change [1]: 13.7% (inactive)
- period change [2]: 0 h (inactive)
- outcome [4]: inactive

Compound: OCCN1CCN(CCCN2c3ccccc3Sc3ccc(C(F)(F)F)cc32)CC1
- fluorescence slope change [1]: 91.3% (active)
- period change [2]: 0.01 h (inactive)
- z-score [3]: 0.247 (inactive)
- AC50 [4]: 9.34 µM (active)

Compound: CO[C@@]1(NC(=O)Cc2cccs2)C(=O)N2C(C(=O)O)=C(COC(N)=O)CS[C@@H]21
- fluorescence slope change [1]: 94% (active)

Compound: OC(CCN1CCCC1)(c1ccccc1)C1CCCCC1 (stereo not drawn)
- fluorescence slope change [1]: 70.5% (active)

Compound: Cc1ncc([N+](=O)[O-])n1CC(C)O (stereo not drawn)
- parasite load remaining [12]: 136% (inactive) and 103% (inactive) and 36% (inactive)
- viability [12]: 85.3% and 77% and 71%
- z-score [3]: 0.376 (inactive)

Compound: COC1=CC(=O)C[C@@H](C)[C@]12Oc1c(Cl)c(OC)cc(OC)c1C2=O
- parasite load remaining [12]: 86.5% (inactive) and 55.9% (inactive) and 116% (inactive)
- viability [12]: 139% and 48% and 184%

Compound: Nc1ncn([C@@H]2O[C@H](CO)[C@@H](O)[C@H]2O)c(=O)n1
- period change [2]: 0.105 h (inactive)
- parasite load remaining [12]: 162% (inactive) and 170% (inactive) and 176% (inactive)
- viability [12]: 101% and 77.2% and 95%
- AC50 [4]: 1.66 µM (active)
- SSMD [5]: 1.14
- cell count [5]: 7120
- plate-normalised HSF1 focus index [5]: 1.04 (inactive)

Compound: NC(=O)N1c2ccccc2CC(=O)c2ccccc21
- z-score [3]: 0.598 (inactive)

Compound: c1ccc2[nH]c(-c3cscn3)nc2c1
- fluorescence slope change [1]: 17.8% (inactive)

Compound: O=c1[nH]cc(F)c(=O)[nH]1
- period change [2]: 0.215 h (inactive)
- outcome [4]: inactive
- SSMD [5]: 2.14
- cell count [5]: 7020
- plate-normalised HSF1 focus index [5]: 1.12 (inactive)
- inhibition ([6]; at 0.5 µM): -19.9% (inactive)
- inhibition [6, 16]: -48.5%
- inhibition [6, 17]: 13.5%
- inhibition ([7]; at 0.5 µM): -10.4% (inactive)
- inhibition [7, 18]: -12.3%
- inhibition [7, 19]: -6.42%
- inhibition ([8]; at 0.5 µM): 0.81% (inactive)
- inhibition [8, 20]: -23.6%
- inhibition [8, 21]: -10.5%
- inhibition ([9]; at 0.5 µM): -13.7% (inactive)
- inhibition [9, 22]: -7.48%
- inhibition [9, 23]: -1.94%
- inhibition [10, 24]: 2.42%
- inhibition ([10]; at 0.5 µM): -7.71% (inactive)
- inhibition [10, 25]: 17%
- inhibition [11]: -3.88% (inactive)
- inhibition [11, 26]: 2.98%
- inhibition [11, 27]: -4.03%

Compound: CCCNCC(O)COc1ccccc1C(=O)CCc1ccccc1 (stereo not drawn)
- fluorescence slope change [1]: 74.2% (active)
- period change [2]: -0.03 h (inactive)
- outcome [4]: inactive

Compound: O=C1C(CCS(=O)c2ccccc2)C(=O)N(c2ccccc2)N1c1ccccc1 (stereo not drawn)
- fluorescence slope change [1]: 61.4% (active)

Compound: NS(=O)(=O)c1cc(C2(O)NC(=O)c3ccccc32)ccc1Cl (stereo not drawn)
- fluorescence slope change [1]: 22.1% (inactive)

Compound: Cc1ccc(-c2cc(C(F)(F)F)nn2-c2ccc(S(N)(=O)=O)cc2)cc1
- AC50 [4]: 18.6 µM (active)
- SSMD [5]: -12.9
- cell count [5]: 5490
- plate-normalised HSF1 focus index [5]: 0.546 (inactive)

Compound: NS(=O)(=O)c1cc2c(cc1Cl)NC=NS2(=O)=O
- period change [2]: 0.02 h (inactive)
- outcome [4]: inactive

Compound: CN1CCCC(n2nc(Cc3ccc(Cl)cc3)c3ccccc3c2=O)CC1 (stereo not drawn)
- parasite load remaining [12]: 30% (inactive) and 46.4% (inactive) and 19.4% (inactive)
- viability [12]: 75.4% and 180% and 64.4%
- z-score [3]: 0.519 (inactive)

Compound: O=S(=O)(O)CCS
- fluorescence slope change [1]: 5.5% (inactive)
- parasite load remaining [12]: 51.7% (inactive) and 115% (inactive) and 24.6% (inactive)
- viability [12]: 104% and 70.5% and 96.3%
- outcome [4]: inactive

Compound: CN[C@H]1CC[C@@H](c2ccc(Cl)c(Cl)c2)c2ccccc21
- z-score [3]: -0.0357 (inactive)
- AC50 [4]: 26.3 µM (active)

Compound: CCn1cc(C(=O)O)c(=O)c2cc(F)c(N3CCN(C)CC3)cc21
- z-score [3]: -1.05 (inactive)
- inhibition ([6]; at 0.5 µM): -41.2% (inactive) and 7.78% (inactive)
- inhibition [6, 16]: -48.5% and 10.5%
- inhibition [6, 17]: -57.7% and 40.3%
- inhibition ([7]; at 0.5 µM): -16.4% (inactive) and 1.14% (inactive)
- inhibition [7, 18]: -17.4% and 6.49%
- inhibition [7, 19]: -24.9% and -8.23%
- inhibition ([8]; at 0.5 µM): -8.81% (inactive) and 8.67% (inactive)
- inhibition [8, 20]: -24.8% and -1.17%
- inhibition [8, 21]: -21.6% and 2.48%
- inhibition ([9]; at 0.5 µM): -5.46% (inactive) and 1.79% (inactive)
- inhibition [9, 22]: 3.08% and 3.79%
- inhibition [9, 23]: -14.9% and -26.1%
- inhibition [10, 24]: -6.71% and 0.813%
- inhibition ([10]; at 0.5 µM): -17.9% (inactive) and 5.05% (inactive)
- inhibition [10, 25]: -12.6% and 1.69%
- inhibition [11]: -3.63% (inactive) and -0.44% (inactive)
- inhibition [11, 26]: 1.4% and 4.59%
- inhibition [11, 27]: -18.3% and 1.72%

Compound: CCc1cccc2c3c([nH]c12)C(CC)(CC(=O)O)OCC3 (stereo not drawn)
- fluorescence slope change [1]: 73.7% (active)
- period change [2]: -0.07 h (inactive)

Compound: CCc1nc(N)nc(N)c1-c1ccc(Cl)cc1
- growth inhibition [13]: 0% (inactive) and -1% (inactive)
- inhibition [14]: -5% (inactive) and 5% (inactive)
- growth inhibition [15]: 94% (active) and 93% (active)

Compound: CN(C)CCc1c[nH]c2ccc(C[C@H]3COC(=O)N3)cc12
- parasite load remaining [12]: 65.6% (inactive) and 76.6% (inactive) and 61% (inactive)
- viability [12]: 90.7% and 99.3% and 74.3%
- z-score [3]: -0.511 (inactive)

Compound: CC(C)(C)NCC(O)COc1cccc2c1C[C@H](O)[C@H](O)C2 (stereo partly drawn)
- fluorescence slope change [1]: 55.3% (active)
- parasite load remaining [12]: 69.2% (inactive) and 72.2% (inactive) and 65.4% (inactive)
- viability [12]: 124% and 85.6% and 141%

Compound: Cc1onc(-c2c(Cl)cccc2Cl)c1C(=O)N[C@@H]1C(=O)N2[C@@H]1SC(C)(C)[C@@H]2C(=O)O
- fluorescence slope change [1]: 74.3% (active)

Reference: PubChem BioAssay
